Data on 1 compound can be found in PubChem BioAssay AID2284109 (EPA ToxCast).

The structures appear in SMILES notation. Active and inactive are the calls of the source. How the source made its calls: active means hit-call score of the fitted dose curve at least 0.9, where 1 is the maximum; inactive means score below 0.9.

human p38beta (SAPK2) CMGC Kinase, MAPK11 (gene 5600), sequence (Q15759 whole entry, looked up): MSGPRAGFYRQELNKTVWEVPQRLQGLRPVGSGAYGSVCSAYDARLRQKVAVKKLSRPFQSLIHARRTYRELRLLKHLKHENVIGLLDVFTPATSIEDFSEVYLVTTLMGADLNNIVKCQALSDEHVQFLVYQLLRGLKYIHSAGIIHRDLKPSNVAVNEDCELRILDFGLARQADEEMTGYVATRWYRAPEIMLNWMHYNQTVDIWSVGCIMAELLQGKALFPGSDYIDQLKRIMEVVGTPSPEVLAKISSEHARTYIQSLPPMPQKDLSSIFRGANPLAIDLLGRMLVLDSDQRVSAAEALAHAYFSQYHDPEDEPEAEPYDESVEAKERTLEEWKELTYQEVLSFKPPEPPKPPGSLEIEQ

This assay deals with human p38beta (SAPK2) CMGC Kinase, MAPK11 (gene 5600) (UniProt Q15759). Description: ERF_KP_ENZ_hMAPK11: Eurofins (ERF) Enzymatic Radiometric [10 uM ATP] KinaseProfiler LeadHunter Assay for human p38beta (SAPK2) CMGC Kinase. The method, then:
ERF_KP_ENZ_hMAPK11 is a biochemical, single-readout assay that uses extracted gene-proteins in a cell-free assay. Measurements were taken 0.66 hour after chemical dosing in a 96-well plate. See SAPK2 (p38beta) Human CMGC Kinase Enzymatic Radiometric Assay [10 uM ATP], KinaseProfiler.ERF_KP_ENZ_hMAPK11 is an assay component calculated from the ERF_KP_ENZ_hMAPK11 assay. It is designed to measure enzyme activity using a type of enzyme reporter as detected by scintillation counting with radiometry technology.Data from the assay component ERF_KP_ENZ_hMAPK11 was analyzed at the assay endpoint, ERF_KP_ENZ_hMAPK11, in the positive analysis fitting direction relative to DMSO as the negative control and baseline of activity. Using a type of enzyme reporter, loss-of-signal activity can be used to understand changes in enzymatic activity as they relate to gene MAPK11. To generalize the intended target to other relatable targets, this assay endpoint is annotated to the kinase intended target family, where the subfamily is serine/threonine kinase.
SAPK2b (h) is incubated with 25 mM Tris pH 7.5, 0.02 mM EGTA, 0.33 mg/mL myelin basic protein, 10 mM MgAcetate and [gamma-33P]-ATP (specific activity and concentration as required). The reaction is initiated by the addition of the Mg/ATP mix. […]
On to `O=C(/C=C/c1ccc(O)cc1)CC(=O)/C=C/c1ccc(O)cc1`, for which the AC50 was 0.293 nM (active).
